According to PubChem BioAssay:
The source made the active and inactive calls.

Key:
[1] = test system: Plasmodium falciparum Sir2 (PF13_0152, Sir2A); experiment: pfSir2 binders on small-molecule microarrays, primary screen, biochemical, small-molecule microarray, 635 nm fluorescence (AID 1098); settings: small-molecule microarray binding, fluorescence 635 nm; higher = more signal;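 also: score merges spot fluorescence intensity with its signal-to-noise ratio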
[2] = small-molecule microarray binders of probe aDKK1, primary screen, biochemical, biotinylated probe, 635/667 nm fluorescence (AID 1099); settings: higher = more signal;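 also: score merges 667nm spot fluorescence with signal to noise across triplicate slides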
[3] = small-molecule microarray binders of probe aCHRDL2, primary screen, biochemical, biotinylated probe, 635/667 nm fluorescence (AID 1100); settings: higher = more signal
[4] = splicing luciferase reporter signal modulators, primary screen, spliceosome inhibition project, cell-based, HEK293, splice +/- reporter (AID 1101); settings: luminescence, 24 h, higher = more signal, called active from +8 up or from −8 down;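 also: HEK293 cells carrying a splicing-competent luciferase reporter gene; test concentration not given here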
[5] = biological target: Fibroblast growth factor 10 (Homo sapiens) (UniProt O15520); experiment: FGF10 binders on small-molecule microarrays, primary screen, biochemical, small-molecule microarray, 635 nm fluorescence (AID 1102); settings: FGF10 binding, fluorescence 635 nm, higher = more signal
Fibroblast growth factor 10 (Homo sapiens), sequence (O15520 whole entry, looked up): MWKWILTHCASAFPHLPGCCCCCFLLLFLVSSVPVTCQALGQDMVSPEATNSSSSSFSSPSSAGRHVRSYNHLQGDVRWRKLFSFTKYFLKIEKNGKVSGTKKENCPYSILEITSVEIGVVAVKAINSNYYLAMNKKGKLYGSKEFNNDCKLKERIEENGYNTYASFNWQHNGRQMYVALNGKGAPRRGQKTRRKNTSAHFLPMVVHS

[6] = test system: glycogen synthase kinase-3 (GSK3A per assay name; protocol says GSK3B); experiment: GSK3 binders on small-molecule microarrays, primary screen, biochemical, small-molecule microarray, 635 nm fluorescence, GSK3A (AID 1103); settings: small-molecule microarray binding, fluorescence 635 nm; higher = more signal; also: the record names both GSK3A and GSK3B
[7] = biological target: Epidermal growth factor receptor (Homo sapiens) (UniProt P00533); experiment: EGFR binders on small-molecule microarrays, primary screen, biochemical, small-molecule microarray, 635 nm fluorescence (AID 1104); settings: EGFR binding, higher = more signal;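 also: score merges 667 nm emission intensity with spot signal to noise over triplicate slides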
Epidermal growth factor receptor (Homo sapiens), sequence (P00533 whole entry, looked up): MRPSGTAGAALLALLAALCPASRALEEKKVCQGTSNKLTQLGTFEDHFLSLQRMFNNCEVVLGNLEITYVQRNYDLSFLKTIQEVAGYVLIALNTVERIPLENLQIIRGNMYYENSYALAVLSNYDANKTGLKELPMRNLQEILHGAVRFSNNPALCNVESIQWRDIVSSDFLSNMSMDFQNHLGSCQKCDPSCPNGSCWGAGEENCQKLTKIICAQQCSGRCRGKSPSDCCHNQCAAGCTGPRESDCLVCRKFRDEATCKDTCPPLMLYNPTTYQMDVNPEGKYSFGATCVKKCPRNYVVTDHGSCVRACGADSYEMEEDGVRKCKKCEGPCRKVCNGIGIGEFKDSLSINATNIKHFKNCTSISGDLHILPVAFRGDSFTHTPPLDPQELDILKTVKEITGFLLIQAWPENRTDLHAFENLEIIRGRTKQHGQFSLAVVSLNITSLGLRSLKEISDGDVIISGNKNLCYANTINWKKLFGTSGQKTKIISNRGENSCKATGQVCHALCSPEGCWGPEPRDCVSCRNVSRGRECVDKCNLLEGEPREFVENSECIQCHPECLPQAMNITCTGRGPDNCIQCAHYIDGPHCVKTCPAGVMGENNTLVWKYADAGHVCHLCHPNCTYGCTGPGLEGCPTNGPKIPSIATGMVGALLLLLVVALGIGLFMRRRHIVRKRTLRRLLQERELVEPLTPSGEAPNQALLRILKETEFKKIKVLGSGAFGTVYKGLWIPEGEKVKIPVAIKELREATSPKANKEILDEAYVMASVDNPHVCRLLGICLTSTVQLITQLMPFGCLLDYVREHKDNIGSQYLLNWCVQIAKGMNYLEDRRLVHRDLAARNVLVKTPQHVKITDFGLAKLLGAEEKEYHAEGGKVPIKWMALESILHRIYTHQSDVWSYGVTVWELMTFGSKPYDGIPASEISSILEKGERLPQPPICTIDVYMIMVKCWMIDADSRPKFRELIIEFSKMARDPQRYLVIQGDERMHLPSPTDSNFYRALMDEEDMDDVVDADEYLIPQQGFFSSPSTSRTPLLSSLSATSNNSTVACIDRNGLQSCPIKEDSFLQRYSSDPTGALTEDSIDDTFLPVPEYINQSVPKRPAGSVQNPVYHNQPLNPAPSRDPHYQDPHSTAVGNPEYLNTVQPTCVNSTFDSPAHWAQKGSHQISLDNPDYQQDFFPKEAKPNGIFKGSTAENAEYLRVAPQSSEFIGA

[8] = biological target: Follistatin-related protein 3 (Homo sapiens) (UniProt O95633); experiment: FSTL3 binders on small-molecule microarrays, primary screen, biochemical, small-molecule microarray, 635 nm fluorescence (AID 1105); settings: FSTL3 binding, higher = more signal;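 also: score merges emission near 667 nm and signal to noise per printed spot across three slides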
Follistatin-related protein 3 (Homo sapiens), sequence (O95633 whole entry, looked up): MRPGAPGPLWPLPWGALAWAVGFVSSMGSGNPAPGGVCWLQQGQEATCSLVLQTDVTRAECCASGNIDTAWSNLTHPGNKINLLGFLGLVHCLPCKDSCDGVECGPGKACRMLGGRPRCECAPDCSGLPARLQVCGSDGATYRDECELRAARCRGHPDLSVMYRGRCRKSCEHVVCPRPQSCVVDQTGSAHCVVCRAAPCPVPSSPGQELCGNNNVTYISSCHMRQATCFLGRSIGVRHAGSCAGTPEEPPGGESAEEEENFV

[9] = biological target: Dickkopf-related protein 1 (Homo sapiens) (UniProt O94907); experiment: DKK1 binders on small-molecule microarrays, primary screen, biochemical, small-molecule microarray, 635 nm fluorescence scan (AID 1106); settings: DKK1 binding, higher = more signal;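 also: score merges emission near 667 nm with signal to noise over three replicate slides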
Dickkopf-related protein 1 (Homo sapiens), sequence (O94907 whole entry, looked up): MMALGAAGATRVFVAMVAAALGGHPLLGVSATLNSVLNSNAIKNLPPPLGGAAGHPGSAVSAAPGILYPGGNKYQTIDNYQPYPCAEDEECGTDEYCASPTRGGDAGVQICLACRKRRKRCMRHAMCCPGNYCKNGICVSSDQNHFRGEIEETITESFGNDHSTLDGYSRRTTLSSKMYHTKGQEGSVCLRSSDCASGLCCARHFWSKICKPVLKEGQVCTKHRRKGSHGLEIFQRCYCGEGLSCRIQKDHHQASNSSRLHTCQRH

[10] = test system: Inhibin beta A chain (activin A); experiment: INHBA (activin A) binders on microarrays, primary screen, biochemical, small-molecule microarray, 635 nm fluorescence scan (AID 1107); settings: small-molecule microarray binding, higher = more signal;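 also: mouse activin A protein probed at 4.33 µg/mL on printed slides; score merges bound-protein fluorescence near 667 nm with spot signal-to-noise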
[11] = test system: Human papillomavirus type 1a protein E7 (residues 44-93); experiment: HPV1a E7 fragment binders on microarrays, primary screen, biochemical, small-molecule microarray, residues 44-93, 635 nm fluorescence (AID 1108); settings: small-molecule microarray binding, fluorescence 635 nm; higher = more signal;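 also: E7 fragment applied at 1 µg/mL in TBST for 1 h at 4 C; score combines spot fluorescence with its signal to noise ratio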
[12] = modulators of HCV replicon luciferase signal, primary screen, HCV replication inhibitor project, Huh7 cells, luciferase reporter (AID 1109); settings: 48 h, higher = more signal;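 also: huh7 hepatoma cells harbouring a luciferase neomycin HCV replicon reporter; luciferase luminescence as measure of HCV replicon replication; test concentration not given here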
[13] = biological target: Left-right determination factor 2 (Homo sapiens) (UniProt O00292); experiment: LEFTY2 binders on small-molecule microarrays, primary screen, biochemical, small-molecule microarray, 635 nm fluorescence scan (AID 1110); settings: LEFTY2 binding, higher = more signal
Left-right determination factor 2 (Homo sapiens), sequence (O00292 whole entry, looked up): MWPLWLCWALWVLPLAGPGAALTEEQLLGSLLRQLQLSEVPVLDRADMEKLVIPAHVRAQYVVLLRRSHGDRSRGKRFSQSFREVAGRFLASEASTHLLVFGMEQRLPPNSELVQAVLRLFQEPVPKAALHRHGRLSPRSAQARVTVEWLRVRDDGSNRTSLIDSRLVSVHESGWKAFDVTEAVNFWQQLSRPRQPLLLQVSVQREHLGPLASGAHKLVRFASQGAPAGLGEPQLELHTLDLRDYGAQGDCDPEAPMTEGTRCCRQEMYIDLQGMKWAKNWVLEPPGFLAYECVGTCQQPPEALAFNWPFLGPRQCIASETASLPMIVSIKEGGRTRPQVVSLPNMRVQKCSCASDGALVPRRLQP

[14] = biological target: Calmodulin-1 (Homo sapiens) (UniProt P0DP23); experiment: CALM1 binders on microarrays, EGTA buffer, profiling panel, biochemical, small-molecule microarray, Cy5-labelled CALM1 (AID 1111); settings: Cy5-CALM1 binding fluorescence, higher = more signal;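 also: labelled calmodulin applied in Tris saline Tween buffer holding calcium plus EGTA and DTT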
[15] = biological target: Calmodulin-1 (Homo sapiens) (UniProt P0DP23); experiment: calcium-bound CALM1 binders on microarrays, profiling panel, artefact control for SMM control-protein annotation, biochemical, small-molecule microarray, Cy5-labelled CALM1, plus calcium (AID 1112); settings: Cy5-CALM1 binding fluorescence, higher = more signal;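 also: score merges spot fluorescence with signal to noise from triplicate slides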
[16] = small-molecule microarray binders of probe aWnt5a, primary screen, biochemical, biotinylated probe, 635/667 nm fluorescence (AID 1113); settings: higher = more signal;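 also: score merges 667 nm fluorescence intensity with signal-to-noise per printed feature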
[17] = small-molecule microarray binders of probe aShh, primary screen, biochemical, biotinylated probe, 635/667 nm fluorescence (AID 1114); settings: higher = more signal;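 also: probe is biotin-labelled aShh protein from a stem cell growth factor screen; measures binding of labelled protein to compounds printed on the slide; score merges feature fluorescence at 667 nm with signal-to-noise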
[18] = small-molecule microarray binders of probe aNog, primary screen, biochemical, biotinylated probe, 635/667 nm fluorescence (AID 1115); settings: higher = more signal;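 also: probe is biotinylated aNog protein used at 0.15 µg/mL for 1 h at 4 C; z-score combines 667 nm fluorescence of each spot with its signal to noise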
[19] = biological target: Torsin-1A-interacting protein 1 (Homo sapiens) (UniProt Q5JTV8); experiment: LAP1 binders from COS7 cell lysate, primary screen, small-molecule microarray, 635/667 nm fluorescence (AID 1116); settings: COS7-hLAP1 lysate binding, 635 nm fluorescence, higher = more signal
Torsin-1A-interacting protein 1 (Homo sapiens), sequence (Q5JTV8 whole entry, looked up): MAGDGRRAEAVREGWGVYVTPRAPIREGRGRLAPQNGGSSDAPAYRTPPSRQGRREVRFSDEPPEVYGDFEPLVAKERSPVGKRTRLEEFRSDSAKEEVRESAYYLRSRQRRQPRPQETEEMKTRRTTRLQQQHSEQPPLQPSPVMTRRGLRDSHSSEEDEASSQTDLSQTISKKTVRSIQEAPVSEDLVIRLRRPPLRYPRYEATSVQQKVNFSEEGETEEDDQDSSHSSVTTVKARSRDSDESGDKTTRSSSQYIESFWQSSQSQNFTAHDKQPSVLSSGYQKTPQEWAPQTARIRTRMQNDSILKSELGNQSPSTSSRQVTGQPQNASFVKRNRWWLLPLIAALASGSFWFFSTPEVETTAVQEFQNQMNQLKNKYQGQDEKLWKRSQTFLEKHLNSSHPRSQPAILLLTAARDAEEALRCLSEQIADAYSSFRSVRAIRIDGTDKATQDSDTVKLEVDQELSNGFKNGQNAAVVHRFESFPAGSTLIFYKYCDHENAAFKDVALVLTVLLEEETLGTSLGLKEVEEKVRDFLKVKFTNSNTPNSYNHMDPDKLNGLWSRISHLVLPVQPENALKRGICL

[20] = biological target: Alpha-bungarotoxin (Bungarus multicinctus) (UniProt P60615); experiment: alpha-bungarotoxin binders on microarray, profiling panel, artefact control for SMM control protein annotation, biochemical, small-molecule microarray, Alexa647 label, 635/667 nm fluorescence (AID 1117); settings: alpha-BTX-A647 binding fluorescence, higher = more signal
Alpha-bungarotoxin (Bungarus multicinctus), sequence (P60615 whole entry, looked up): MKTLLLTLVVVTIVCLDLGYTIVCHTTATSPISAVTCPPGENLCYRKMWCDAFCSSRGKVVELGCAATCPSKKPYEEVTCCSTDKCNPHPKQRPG

| Compound | composite z-score [1] | composite z-score [2] | composite z-score [3] | z-score [4] | composite z-score [5] | composite z-score [6] | composite z-score [7] | composite z-score [8] | composite z-score [9] | composite z-score [10] | composite z-score [11] | z-score [12] | composite z-score [13] | composite z-score [14] | composite z-score [15] | composite z-score [16] | composite z-score [17] | composite z-score [18] | composite z-score [19] | composite z-score [20] |
| --- | --- | --- | --- | --- | --- | --- | --- | --- | --- | --- | --- | --- | --- | --- | --- | --- | --- | --- | --- | --- |
| Cc1cc(C)c(C(O)C2C=CC3C(=O)NC(=O)C3N2Nc2ccc(Cl)cc2Cl)c(C)c1 (stereo not given) | 0.651 | 0.639 | 1.2 | 0.465 (inactive) | 0.871 | 0.753 | 0.253 | 0.95 | -0.0057 | 1.31 | 1.4 | -0.293 | 0.105 | 2.18 | 0.954 | 0.0489 | 0.171 | 1.92 | 1.78 | 1 |
| O=C(NCc1ccccc1)[C@@H]1c2ccccc2C(=O)N(Cc2ccccc2C(F)(F)F)[C@H]1c1ccc(CO)cc1 | 1.61 | -0.299 | 0.752 | -0.452 (inactive) | 0.112 | -0.076 | -0.406 | -0.45 | -1.09 | 0.212 | 0.966 | 0.129 | -0.948 | -0.526 | -0.317 | -0.252 | -0.419 | -0.383 | -0.934 | -0.166 |
| COC(=O)c1c2oc(c1C(=O)OC)C(=O)N(C)Cc1cn(nn1)C[C@H](Cc1ccccc1)NC(=O)N[C@H](CO)CC2 | -0.595 | -0.349 | -0.264 | 0.322 (inactive) | -0.591 | -0.94 | -0.694 | -0.269 | -0.316 | -0.0248 | -1.07 | -1.18 | -0.683 | -0.633 | -0.197 | -0.246 | -0.154 | -0.299 | -0.641 | -0.277 |
| COc1cc2c(cc1OC)CN(C(=O)[C@@H]1[C@H]3C(=O)O[C@H](c4ccccc4)[C@H](c4ccccc4)N3[C@H](c3ccc(OCCO)cc3)[C@@]13C(=O)Nc1ccccc13)CC2 | 1.41 | 0.0269 | 0.0159 | 0.576 (inactive) | 1.4 | 1.17 | 0.399 | 1.07 | 0.343 | 0.508 | 1.44 | -1.68 | 0.351 | 1.04 | 0.0568 | 0.133 | 0.0328 | -0.592 | 1.14 | 1.91 |
| CC(C)C[C@@H]1NC(=O)[C@@H]2C[C@H](C(=O)NCCCCCN)[C@H](c3ccc(O)cc3)N2C1=O | 0.311 | 0.283 | 0.403 | 0.103 (inactive) | 0.843 | 1.31 | 0.0233 | 1.26 | 0.93 | 0.585 | 1.36 | -0.196 | 1.46 | 1.17 | 0.953 | -0.0194 | 0.108 | -0.651 | 1.19 | 1.2 |
| CCCC[C@@H]1C[C@H]1[C@@H](NC(=O)c1ccccc1)c1ccc(C(F)(F)F)cc1 | -0.829 | 0.455 | 0.926 | -0.188 (inactive) | -0.896 | -1.74 | -1.09 | -0.683 | -0.993 | 0.986 | -1.52 | -0.444 | -1.06 | -0.17 | 0.87 | -0.0084 | -0.296 | -0.194 | -0.309 | -0.501 |
| COC(=O)[C@@]1(Cc2ccc(OC)cc2)[C@H]2c3cc(C(=O)N(C)C)n(C[C@H](O)CO)c3C[C@H]2CN1C(=O)c1ccccc1 | 1.43 | 1.76 | 1.62 | -0.872 (inactive) | 0.376 | 0.0885 | -0.107 | 0.472 | -1.18 | 1.39 | -1.21 | -0.966 | -0.415 | 2.33 | 1.32 | 0.108 | 0.86 | 2.14 | 2.07 | 1.15 |
| COc1ccc([Si](C)(C)[C@@H]2[C@@H](CC(=O)N(CCO)Cc3ccccc3)O[C@]3(C(=O)N(c4ccccc4)c4ccccc43)[C@H]2C)cc1 | 0.908 | -0.262 | -0.426 | -2.14 (inactive) | 0.766 | 0.629 | 0.954 | 1.21 | 0.95 | 0.872 | 1.33 | -4.59 | 0.739 | 0.545 | 0.0061 | -0.0559 | -0.135 | -0.495 | 0.395 | 0.883 |
| C=C[C@@H](COC(C)=O)N(C(=O)OC(C)(C)C)S(=O)(=O)c1ccc(Br)cc1 | 0.732 | 0.311 | -0.152 | 0.446 (inactive) | 1.18 | 1.23 | 0.837 | 1.45 | 2.14 | 0.824 | 0.789 | 0.429 | 1.27 | 0.486 | 0.367 | 0.0973 | -0.141 | -0.0317 | 1.06 | 1.32 |
| CCCNC(=O)[C@@]1(c2ccc([N+](=O)[O-])cc2)CC(=O)N(C2CCCCC2)[C@@H]1c1ccc(CO)cc1 | 0.472 | 0.175 | 0.39 | -0.867 (inactive) | 0.946 | 1.22 | 0.237 | 0.869 | 0.301 | 0.254 | 1.5 | -0.887 | 0.357 | 0.653 | -0.0681 | -0.0285 | 0.446 | -0.0216 | 1.2 | 0.764 |
| CN(C)C(=O)[C@@]1(CCS(=O)(=O)c2ccccc2)N=C(c2ccc(OCCCO)cc2)O[C@H]1c1ccccc1 | 1.32 | 0.415 | 0.854 | 2.27 (inactive) | 0.961 | 1.29 | -0.806 | 0.455 | -0.94 | 0.54 | 1.46 | -1.76 | -0.757 | 1.47 | 0.759 | 0.16 | 0.207 | 0.812 | 1.84 | 1.9 |
